Experimental findings from PubChem BioAssay (NCATS) are described below.

Structures are written as SMILES. Values joined by “and” are separate entries in the source; they are usually repeats but may differ in a detail not shown here. Identical values can stand only once. Inconclusive results are not listed. Active and inactive are the calls of the source. Calls follow the shape of the dose curve; as a rule, active = well fitted curve in the direction sought with a large enough effect; inconclusive = small, poorly fitted or top-dose-only effect, or another doubt; inactive = no such curve, though single readings can be large; an effect the other way counts as inactive or inconclusive.

In experiment [1] the target is Glutathione peroxidase 1 (Homo sapiens) (UniProt P07203). The experiment in a line: Primary qHTS Assay for Inhibitors of Recombinant Selenoprotein Glutathione Peroxidase 1 (GPX1) (AID 1845191). Also: nearly all actives have a fitted effect of over 65% in size. Also: potency is read from the fitted curve at half-maximal effect. To be noted: recombinant GPX1, GR-coupled NADPH fluorescence, 15 min; series mostly up to 48.8 µM. The gist of the method:
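GR-coupled assay: compounds preincubated 30 min at room temperature with GPX1, then reaction started with CHP; final 10 nM GPX1, 1 mM GSH, 0.5 mM CHP, 0.5 mM NADPH, 100 nM GR, 0.01% BSA, pH 7.5 Tris buffer. NADPH fluorescence (340/450 nm) read at 0 and 15 min.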

Experiment [2] concerns the target Phospholipid hydroperoxide glutathione peroxidase GPX4 (Homo sapiens) (UniProt P36969). Description: Primary qHTS Assay for Inhibitors of Recombinant Selenoprotein Glutathione Peroxidase 4 (GPX4) (AID 1845192). Also: nearly all actives have a fitted effect of over 65% in size. Also: potency is read from the fitted curve at half-maximal effect. The settings on record: recombinant GPX4, GR-coupled NADPH fluorescence, 15 min; series mostly up to 50 µM. The gist of the method:
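GR-coupled assay: recombinant GPX4 preincubated 30 min with compound at room temperature; final 200 nM GPX4, 1 mM GSH, 0.5 mM cumene hydroperoxide, 0.5 mM NADPH, 100 nM GR, 0.01% BSA, pH 7.5 Tris. NADPH fluorescence (340/450 nm) read at 0 and 15 min.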

The nature of experiment [3]: Quantitative High-Throughput drug screen in 47 multiple myeloma cell lines against the NCATS MIPE library collection: FR4_PLB cell viability assay (AID 1918924; also: nearly all actives have a fitted effect of over 35% in size; also: potency is read from the fitted curve at half-maximal effect). To be noted: FR4_PLB myeloma cells viability, CellTiter-Glo ATP, 48 h; series mostly up to 45.8 µM. In outline: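 Inhibition of cell viability is measured here. Each line was plated at 500 cells per well, treated with MIPE 4.0 drugs, kept 48 hours at 37C, then assayed for ATP content by CellTiter-Glo luminescence.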

The nature of experiment [4]: Quantitative High-Throughput drug screen in 47 multiple myeloma cell lines against the NCATS MIPE library collection: Delta47_JCRB cell viability assay (AID 1918925; also: nearly all actives have a fitted effect of over 45% in size; also: potency is read from the fitted curve at half-maximal effect). The settings on record: Delta47 myeloma viability, CellTiter-Glo ATP, 48 h; series mostly up to 45.8 µM. The gist of the method:
(§1)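 Primary qHTS used for cherry-picking: cells at 500/well, library compounds for 48 h (37C, 5% CO2), luminescent ATP assay.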

A short description of experiment [5]: Quantitative High-Throughput drug screen in 47 multiple myeloma cell lines against the NCATS MIPE library collection: EJM_DSMZ cell viability assay (AID 1918926; also: nearly all actives have a fitted effect of over 30% in size; also: potency is read from the fitted curve at half-maximal effect). To be noted: EJM myeloma cell viability, CellTiter-Glo ATP, 48 h; series mostly up to 45.8 µM. The gist of the method: as §1
A general note: In ATP-based viability assays light output follows the ATP content of the culture.

The nature of experiment [6]: Quantitative High-Throughput drug screen in 47 multiple myeloma cell lines against the NCATS MIPE library collection: AMO1_DSMZ cell viability assay (AID 1918927; also: nearly all actives have a fitted effect of over 30% in size; also: potency is read from the fitted curve at half-maximal effect). The settings on record: AMO1 myeloma cells viability, CellTiter-Glo ATP luminescence, 48 h; series mostly up to 45.8 µM. In outline:
as §1

Experiment [7] deals with Luciferin 4-monooxygenase (Photinus pyralis) (UniProt P08659). Description: Primary firefly luciferase (FLuc) qHTS assay for identification of artifact compounds. (AID 1845220). Also: nearly all actives have a fitted effect of over 60% in size. The settings on record: purified firefly luciferase, luminescence, 5 min; series mostly up to 54.1 µM. In outline:
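Titrated compounds were incubated 15 min at RT, protected from light, with luciferin and ATP at 10 uM; reaction started with 10 nM FLuc, luminescence imaged at 5 min, and concentration-response fitted by Hill equation.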
On the technique in general: Quantitative high-throughput screening tests each substance at several concentrations.

The nature of experiment [8]: Primary fluorescence-based thiol-reactive (MSTI) qHTS assay for identification of artifact compounds. (AID 1845221).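 Also: thiol-reactive compounds lower the probe fluorescence signal; nearly all actives have a fitted effect of over 65% in size.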 The settings on record: MSTI thiol-reactivity probe, 1 h; series mostly up to 53.8 µM. The gist of the method: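 First, 4 uM MSTI in 2% DMSO/PBS pH 7.4 was dispensed; next, compounds were added; then plates sat 1 h at room temperature without light. Finally, emission at 598 nm was recorded.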

Experiment [9] relates to Nanoluciferase (engineered Oplophorus gracilirostris luciferase). The experiment in a line: Primary Nanoluciferase (NLuc) qHTS assay for identification of artifact compounds. (AID 1845222).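 Also: NLuc secreted into diluted conditioned medium of S16 cells.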 The settings on record: NLuc-conditioned medium, Nano-Glo luminescence, 5 min; series mostly up to 54.1 µM. The gist of the method:
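qHTS format, against NLuc in S16 cell-conditioned medium. Nano-Glo substrate 1:100 was added after 15 min at room temperature. Luminescence was taken after a further 5 min.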

Experiment [10] is described as follows: Primary redox qHTS assay for identification of artifact compounds. (AID 1845223). To be noted: Amplex Red/HRP redox cycling with DTT, fluorescence; series mostly up to 53.8 µM. The gist of the method:
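Amplex Red (25 uM) and HRP (250 mU/mL) in HBSS, with compounds for 15 min, then 250 uM DTT for 30 min, room temperature, dark. Fluorescence 525/598 nm read; normalized to DMSO and 10 uM DA3003; Hill fit.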

The target in experiment [11] is Metallo-beta-lactamase type 2 (Klebsiella pneumoniae) (UniProt C7C422). The experiment in a line: qHTS to identify inhibitors of the New Delhi Metallo-beta-lactamase (NDM): assay validation screen against the NCATS LOPAC Collection (AID 1794843).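 Also: nitrocefin turnover by NDM-1 measured as 485 nm absorbance at plateau.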 To be noted: NDM-1 enzyme, nitrocefin hydrolysis, absorbance 485 nm; series mostly up to 38.4 µM. The gist of the method:
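NDM-1 at 2 nM final in 50 mM HEPES pH 7.0, 1 uM ZnSO4, 0.01% Tween20, preincubated with LOPAC compounds pinned in DMSO; 50 uM nitrocefin (stock) added. Hydrolysis read as absorbance at 485 nm in the plateau phase.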

Glutathione peroxidase 1 (Homo sapiens), sequence (P07203 whole entry, looked up): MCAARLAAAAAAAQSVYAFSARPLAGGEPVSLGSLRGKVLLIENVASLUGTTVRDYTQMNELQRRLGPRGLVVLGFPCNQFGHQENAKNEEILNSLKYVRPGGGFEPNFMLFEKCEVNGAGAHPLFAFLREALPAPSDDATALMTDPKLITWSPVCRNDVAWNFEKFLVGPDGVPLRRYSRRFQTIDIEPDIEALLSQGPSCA
Phospholipid hydroperoxide glutathione peroxidase GPX4 (Homo sapiens), sequence (P36969 whole entry, looked up): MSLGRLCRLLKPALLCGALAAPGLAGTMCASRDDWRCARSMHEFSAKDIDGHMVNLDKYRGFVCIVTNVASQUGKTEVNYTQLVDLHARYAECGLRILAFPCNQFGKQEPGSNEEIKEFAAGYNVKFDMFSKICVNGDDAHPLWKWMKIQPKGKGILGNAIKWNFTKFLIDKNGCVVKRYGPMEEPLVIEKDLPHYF
Metallo-beta-lactamase type 2 (Klebsiella pneumoniae), sequence (C7C422 whole entry, looked up): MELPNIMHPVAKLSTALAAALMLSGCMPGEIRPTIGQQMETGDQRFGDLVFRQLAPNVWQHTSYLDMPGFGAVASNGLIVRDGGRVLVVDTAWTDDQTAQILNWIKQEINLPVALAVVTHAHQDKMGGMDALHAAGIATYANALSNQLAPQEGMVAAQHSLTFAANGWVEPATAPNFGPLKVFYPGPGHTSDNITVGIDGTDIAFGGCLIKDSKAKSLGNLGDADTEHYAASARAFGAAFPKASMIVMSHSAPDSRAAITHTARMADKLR

In the case of `CN1CCN(c2c(F)cc3c(=O)c(C(=O)O)cn(CCF)c3c2F)CC1`, the Potency entry in experiment [1], in experiment [2], in experiment [3], in [4], in experiment [5] and in experiment [6] was “inactive” throughout.
On to `COc1ncnc(NS(=O)(=O)c2ccc(N)cc2)c1OC`, for which the Potency result in experiment [1], in [2], in experiment [3], in [4], in [5] and in experiment [6] was “inactive” in each case.
For the compound `CN(C)c1ccc(C(=C2C=CC(=[N+](C)C)C=C2)c2ccc(N(C)C)cc2)cc1`, the Potency entry in experiment [1] and in [2] was “inactive” throughout. Further, the Potency is 0.132 µM (active) in experiment [3], 0.0105 µM (active) in experiment [4] and 0.148 µM (active) in experiment [5].
With `Nc1nc(F)nc2c1ncn2[C@@H]1O[C@H](CO)[C@@H](O)[C@@H]1O`, the Potency entry in experiment [1], in [2], in [8] and in experiment [10] was “inactive” in each case. Also, the outcome in experiment [7] and in experiment [9] was inactive. Besides, the Potency in [4] is 0.148 µM (active); in experiment [5], 0.418 µM (active); in experiment [6], 0.372 µM (active).
On to `Nc1nc(N)nc(-c2cc(Cl)ccc2Cl)n1`, for which the Potency result in experiment [1], in [2], in [3], in experiment [4] and in experiment [5] was “inactive” throughout.
Take `CNC(=O)c1cc(Oc2ccc(NC(=O)Nc3ccc(Cl)c(C(F)(F)F)c3)cc2)ccn1`: the Potency entry in experiment [1], in [2], in experiment [8] and in [10] was “inactive” in each case. In addition, the call in experiment [7] and in [9] was inactive. Further, the Potency in experiment [3] is 20.9 µM (active); in [4] it was 16.6 µM (active); in [5], 18.7 µM (active); in experiment [6], 5.26 µM (active).
For the compound `CN(C)CCc1c[nH]c2ccc(C[C@H]3COC(=O)N3)cc12`, the Potency entry in [1], in experiment [2], in experiment [8], in [10], in experiment [3] and in experiment [4] was “inactive” each time. In addition, the Potency entry in experiment [5] and in experiment [6] was “inactive” in each case. In addition, the result in experiment [7] and in experiment [9] was inactive.
`Cc1onc(-c2ccccc2Cl)c1C(=O)N[C@@H]1C(=O)N2[C@@H]1SC(C)(C)[C@@H]2C(=O)O`: the Potency entry in experiment [1], in experiment [2], in experiment [8], in experiment [10], in experiment [3] and in experiment [4] was “inactive” each time. Moreover, the Potency entry in [5] and in experiment [6] was “inactive” in each case. Besides, the outcome in experiment [7] and in experiment [9] was inactive.
As for `O=C(O)c1cc(=O)[nH]c(=O)[nH]1`, the Potency result in experiment [1], in [2], in [3], in [4], in experiment [5] and in experiment [6] was “inactive” each time.
As to `CNC1CCCN(c2c(F)cc3c(=O)c(C(=O)O)cn(C4CC4)c3c2OC)C1` (stereo not drawn), the Potency entry in [1], in experiment [2] and in experiment [3] was “inactive” throughout.
Take `Cc1cccc(N(C)C(=S)Oc2ccc3ccccc3c2)c1`: the Potency result in [1], in [2], in experiment [3], in experiment [4] and in [5] was “inactive” throughout.
As for `CC(C)OC(=O)C(C(=O)OC(C)C)=C1SC=CS1`, the Potency result in experiment [1], in experiment [2], in [3], in experiment [4], in experiment [5] and in experiment [6] was “inactive” each time.
For the compound `CCc1c2c(nc3ccc(OC(=O)N4CCC(N5CCCCC5)CC4)cc13)-c1cc3c(c(=O)n1C2)COC(=O)[C@]3(O)CC`, the Potency in experiment [1] was 20.2 µM (active) and 2.05 µM (active); in [2], 12.6 µM (active); in experiment [3], 0.935 µM (active); in [4], 1.32 µM (active); in experiment [5] it was 4.69 µM (active); in experiment [6] it was 1.32 µM (active).
With `COc1cc2nc(N3CCCN(C)CC3)nc(NC3CCN(Cc4ccccc4)CC3)c2cc1OC`, the outcome in [11] was inactive. Moreover, the Potency result in experiment [1] was “inactive”. Moreover, the Potency in experiment [4] is 2.09 µM (active); in experiment [5], 9.35 µM (active); in experiment [6], 7.43 µM (active).
Consider `COC(c1ccccc1)(c1ccccc1)[C@H](Oc1nc(C)cc(C)n1)C(=O)O`, for which the Potency entry in experiment [1], in experiment [2], in experiment [3], in [4], in experiment [5] and in experiment [6] was “inactive” each time.
As to `CCOCC(O)COc1ccc(NC(=O)CC[S+](C)C)cc1` (stereo not drawn), the Potency result in experiment [1], in experiment [2], in experiment [3], in experiment [4], in experiment [5] and in experiment [6] was “inactive” in each case.
In the case of `CCCCc1oc2ccc(NS(C)(=O)=O)cc2c1C(=O)c1ccc(OCCCN(CCCC)CCCC)cc1`, the Potency entry in [1], in experiment [2] and in experiment [10] was “inactive” throughout. For the same compound, the compound was classed as inactive in [7] and in experiment [9]. In addition, the Potency was 16.6 µM (active) in experiment [3], 11.8 µM (active) in experiment [4], 16.6 µM (active) in [5] and 9.35 µM (active) in experiment [6].
As for `Cc1cc(NS(=O)(=O)c2ccc(N)cc2)no1`, the Potency result in experiment [1], in experiment [2], in experiment [3], in experiment [4], in experiment [5] and in experiment [6] was “inactive” in each case.
Take `CCCc1cc(C(N)=S)ccn1`: the Potency entry in experiment [1], in experiment [2], in [3], in experiment [4], in experiment [5] and in experiment [6] was “inactive” in each case.
Consider `CCCN[C@H]1CCc2nc(N)sc2C1`, for which the Potency result in experiment [1], in [2], in [3], in experiment [4] and in [5] was “inactive” each time.
Consider `Cc1noc(NS(=O)(=O)c2ccc(N)cc2)c1C`, for which the Potency result in experiment [1], in [2], in [3], in [4], in experiment [5] and in experiment [6] was “inactive” each time.
Take `Cc1c(-c2ccc(O)cc2)n(Cc2ccc(OCCN3CCCCCC3)cc2)c2ccc(O)cc12`: the Potency entry in experiment [1] and in [2] was “inactive” throughout.
As for `CC1(C)[C@H](C(=O)O)N2C(=O)C[C@H]2S1(=O)=O`, the Potency result in experiment [1], in experiment [2], in experiment [8], in experiment [10], in experiment [3] and in experiment [4] was “inactive” in each case. The Potency result in experiment [5] was “inactive”. Moreover, the compound was classed as inactive in experiment [7] and in experiment [9].
In the case of `CC[C@H](C)C(=O)O[C@H]1C[C@@H](C)C=C2C=C[C@H](C)[C@H](CC[C@@H]3C[C@@H](O)CC(=O)O3)[C@H]21`, the Potency entry in experiment [1], in experiment [2], in experiment [8], in [10], in experiment [5] and in experiment [6] was “inactive” in each case. Besides, the call in experiment [7] and in experiment [9] was inactive.
On to `O=S(=O)(O)CCS`, for which the Potency result in experiment [1], in [2], in experiment [4] and in experiment [5] was “inactive” throughout.
Regarding `N=C(N)c1ccc(OCCCCCOc2ccc(C(=N)N)cc2)cc1`, the Potency result in experiment [1] and in [2] was “inactive” throughout. The values for the Potency in [4] and in experiment [5] were 5.26 µM (active) and 14.8 µM (active), respectively.
